Measured values as given in PubChem BioAssay AID449762 (Southern Research Specialized Biocontainment Screening …, 2010).
Out of some 330,000 compounds screened, about 1,900 (0.58%) were called active. About 4% were inconclusive and are not listed. Not all results are given here. Entries with a potency or affinity are not part of this list. Unmarked numbers belong to inactive results. No stated cut-off is given here; in the data, inconclusive means inhibition above about 70% without an active follow-up result; inactive means below that.

Assay: M. tuberculosis growth inhibition, HTS (AID 449762);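 further: bacterial growth assessed after seven days of incubation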
Conditions: M. tuberculosis H37Rv growth inhibition, 7H9 media; at 25 µM; hits give high values

SMILES	inhibition [%]
Cc1occc1-c1nnc(SCc2nnc(-c3ccc(Cl)cc3)o2)n1C	-6.71
C[C@@H]1C[C@H]2[C@@H]3CCC4=CC(=O)C=C[C@]4(C)[C@@]3(F)[C@@H](O)C[C@]2(C)[C@H]1C(=O)CO	18.9
Cc1cccc(C)c1NC(=O)Cn1nnc(-c2ccc(CN3CCC(C)CC3)cc2)n1	5.96
COC(=O)N/N=C\c1ccccc1OC/C=C/c1ccccc1	7.83
CCOc1ccc(-c2cc(C)[n+](CCO)c(-c3ccc(OCC)cc3)c2)cc1	4.23
CCOc1ccc(-c2cc(C)[n+](CCN3CCOCC3)c(-c3ccc(OCC)cc3)c2)cc1	12.3
COC(=O)/C(=C/Nc1ccccc1)[N+](=O)[O-]	-4.18
Cc1ccc(NC(=O)CS(=O)CC(=O)N(CC(=O)NC2CCCC2)c2ccc3c(c2)OCCO3)cc1 (stereo not drawn)	-4.13
CCn1c2ccccc2c2cc(CN3CCN(S(C)(=O)=O)CC3)ccc21	7.91
COc1ccc(CNCc2ccc3ccccc3c2)c(OC)c1	12.2
CCn1c2ccccc2c2cc(CN3CCN(S(=O)(=O)CC)CC3)ccc21	10.3
COc1cccc(CNCc2ccc(OC)cc2OC)c1	1.71
CCn1cc(C(=O)N2CCCC(CO)(Cc3ccccc3C)C2)cn1 (stereo not drawn)	0.25
COc1cc2oc(=O)ccc2cc1[C@H](O)[C@@H](O)C(C)(C)O	-11.1
COc1ccc(-c2c[n+]3c(n2-c2ccccc2)CCCCC3)cc1	-4.08
COc1ccc(-c2c[n+](CC(=O)c3ccccc3)c3n2CCCCC3)cc1	1.09
CSc1nn(-c2ccc(C(=O)OC(C(=O)NC(N)=O)C(C)C)cc2)c(=S)s1 (stereo not drawn)	50.6
CC(C)NC(=O)NC(=O)COC(=O)c1ccc(OC(F)(F)F)cc1	14.2
O=C(CN1CCN(S(=O)(=O)c2cccc(F)c2)CC1)NCC1(N2CCOCC2)CCCCC1	6.01
CC(C)(C)C(=O)Nc1cc(C(F)(F)F)ccc1-n1ccnc1	-0.21

SMILES	inhibition [%]
Fc1ccc(-n2c(Cn3nnc4ccccc43)n[nH]c2=S)cc1	-5.75
COc1ccccc1NC(=O)CSc1nnnn1C	-4.82
COc1ccccc1NC(=O)c1ccc(NC(=O)CSc2nncn2C)cc1	7.82
COc1ccccc1NS(=O)(=O)c1ccc2ccccc2c1	7.83
CC1CCc2sc(C(=O)NCc3ccccn3)cc2C1 (stereo not drawn)	4.08
O=C(Nc1cccc2ccccc12)c1ccc([N+](=O)[O-])cc1	5.16
CCOC(=O)C1CCCCN1S(=O)(=O)c1cc2c(cc1C)NC(=O)CO2 (stereo not drawn)	-3.9
CCN(C(=O)Cn1ccc(C(F)(F)F)n1)c1c(N)n(Cc2ccccc2)c(=O)[nH]c1=O	-10
O=C(COc1ccc([N+](=O)[O-])cc1)NNC(=S)NC(=O)c1ccc(Br)cc1	10.5
Cc1ccc(S(=O)(=O)N(C)c2ccc(OCC(=O)OCC(=O)N(CC#N)c3ccccc3)cc2)cc1	15.9
Cc1ccc(S(=O)(=O)N(C)c2ccc(OCC(=O)OCc3c(C)noc3C)cc2)cc1	47.9
COc1ccc2[nH]cc(C3=CCNCC3)c2c1	67.9
CN1CC=C(c2c[nH]c3ccccc23)CC1	-13.7
CCOc1cc(C2C3=C(CC(C)(C)CC3=O)N(CCCOC)C3=C2C(=O)CC(C)(C)C3)ccc1OC	1.22
CC(=O)Nc1ccc2c(c1)nc1n2CCOC1	8.99
Cc1ccc(N(CC(=O)Nc2cc(Cl)ccc2Oc2ccccc2)S(C)(=O)=O)cc1C	13.8
Cc1nn(-c2ccccc2)c(N)c1N=Nc1ccc2ccccc2c1	56.7
Cc1nn(-c2ccccc2)c(N)c1N=Nc1ccccc1	-2.88
O=c1c2sccc2nc(SCc2ccc([N+](=O)[O-])cc2)n1Cc1ccccn1	4.82
O=C(CSc1nnnn1-c1ccc2c(c1)OCCO2)N1CCc2ccccc21	5.18

SMILES	inhibition [%]
O=C(CCc1n[nH]c(=O)[nH]c1=O)N1CCOCC1	-14.1
CCCNC(=O)c1cccc(COc2ccccc2OC)c1	3.61
Cc1nc2sccn2c(=O)c1S(=O)(=O)N1CCN(c2ccc(F)cc2)CC1	8.78
Cc1nc2ccccn2c(=O)c1CCN1CCC(C(=O)c2ccc(F)cc2)CC1	-4.74
CCCNC(=S)N(Cc1cc2cc(C)ccc2n2nnnc12)CC(C)(C)CN(C)C	18.8
CNCCNC[C@H](Cc1cccc2ccccc12)NCCc1ccccc1	-2.82
CSCC[C@H](NC(=O)OC(C)(C)C)C(=O)NCC1CCC(C(=O)N[C@@H](Cc2ccccc2)C(=O)O)CC1 (stereo partly drawn)	2.33
C=CCOc1ccccc1CNCCNC(=O)c1nonc1N	-4.17
CCCCCOC(=O)Cn1c(SCC(=O)Nc2ccccc2)nc2c1c(=O)[nH]c(=O)n2C	-7.54
O=C(c1cc([N+](=O)[O-])ccc1N1CCOCC1)N1CCN(S(=O)(=O)c2ccc(F)cc2)CC1	-2.15
C/C(=N/NC(=O)c1cc2ccccc2cc1O)c1ccco1	66.3
C/C(=N\NC(=O)c1cc2ccccc2cc1O)c1cccs1	-0.54
N#CCCN(C(=O)COC(=O)c1nc(Cl)ccc1Cl)c1ccccc1	-6.38
C=CCn1c(C(C)NC(=O)c2cccs2)n[nH]c1=S (stereo not drawn)	-3.28
OCCCNc1nccc(-c2cc(Nc3cccc(Cl)c3)ncn2)n1	5.56
CCC(C)Oc1cc(-c2ccnc(Nc3cccc(Cl)c3)n2)ccn1 (stereo not drawn)	63.7
Cc1ccc(-c2nnn(CC(=O)N(c3cccc(F)c3)C(C(=O)NC3CCCC3)c3ccncc3)n2)o1 (stereo not drawn)	0.25
COCCCNC(=O)CSc1ccc(Cl)cc1	-2.16
